In the library only some 1.3% were active in any assay of this set; here they are far more common.
TSG101-PTAP inh – qHTS Validation Assay for Inhibitors of HIV-1 Budding by Blocking the Interaction of PTAP/TSG101: Sytravon Library Screen; Fluorescence polarization, FITC-PTAP peptide/Tsg101, 20 min; Potency, µM (doses to about 115 µM), most hits filed as inhibitors; 44,000 tested, under 10 active; AID 1347069, 2019; further: 0% is about no effect
Target sequence (Q99816 whole entry, looked up): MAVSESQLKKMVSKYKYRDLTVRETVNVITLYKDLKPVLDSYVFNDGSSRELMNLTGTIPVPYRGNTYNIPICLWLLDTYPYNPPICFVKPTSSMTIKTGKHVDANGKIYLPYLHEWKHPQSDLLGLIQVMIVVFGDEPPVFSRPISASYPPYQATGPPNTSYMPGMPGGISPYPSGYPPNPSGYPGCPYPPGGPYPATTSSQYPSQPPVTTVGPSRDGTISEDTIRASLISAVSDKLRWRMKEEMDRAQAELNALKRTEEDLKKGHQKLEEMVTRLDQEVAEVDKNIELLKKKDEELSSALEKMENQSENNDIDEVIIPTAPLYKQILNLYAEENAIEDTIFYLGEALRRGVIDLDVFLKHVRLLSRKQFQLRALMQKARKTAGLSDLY
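Compounds pinned into 10 uM Tsg101 binding domain, then 50 nM FITC-PTAP peptide added in pH 7.5 HEPES buffer; FP read after 20 min, room temperature. Total S+P intensity flags fluorescent compounds; active cut-off <25 µM, efficacy <60%.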
HTT promoter inh – Primary qHTS for Identification of Small Molecule Inhibitors of Huntingtin Promoter Activity; Potency, µM (doses to about 57.5 µM), without a hit: at the highest dose activity change, negative = inhibition, most hits filed as inhibitors; 0.93% of 48,000 active; HEK293 HTT promoter firefly luciferase reporter, 24 h; further: nearly all actives have a fitted effect of over 50% in size
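HEK293 luciferase promoter-reporter cells (2,500/well) plated 24 h, then compounds added at up to 57.5 uM final for 24 h at 37 °C. Firefly luminescence by Dual-Glo, normalized to vehicle (0%) and zero RLU (-100%).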
FH mod – Identification of activators of human fumarate hydratase by quantitative high-throughput screening. AID 1347055, 2019. 0.22% of 54,000 active. FH coupled MDH/diaphorase resazurin fluorescence, 15 min. Potency, µM (series often up to 79.9 µM), for inactives: top-dose activity change, negative = inhibition, usual class: inhibitors. Fumarate hydratase, mitochondrial (Homo sapiens), P07954; further: on the % scale 0 is the no-effect control and ±100 the full control effect; the screen sought activators but most active calls are inhibition curves; nearly all actives have a fitted effect of over 45% in size
HTT-AS promoter – Primary qHTS for Identification of Small Molecule Activators of Huntingtin-Antisense Promoter Activity | AID 1508624, 2021 | Potency, µM (titrated, usually from 57.5 µM), for inactives: at the highest dose activity change, positive = activation, hits mostly activators | HEK293 HTT-AS promoter firefly luciferase reporter, 24 h; response scale: percent change from vehicle, -100% = no light | 0.24% of 48,000 active; further: nearly all actives have a fitted effect of over 55% in size
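HEK293 luciferase promoter-reporter cells (2,500/well) plated 24 h, then compounds added at up to 57.5 uM final for 24 h at 37 °C. Firefly luminescence by Dual-Glo, normalized to vehicle (0%) and zero RLU (-100%).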
* = called active by the depositor; i = inactive; u = inconclusive; x = no result given; [ ] = remark or other dose. The call rests on the fitted dose curve; in most records, active means well fitted curve in the direction sought with a large enough effect; inconclusive means small, poorly fitted or top-dose-only effect, or another doubt; inactive means no such curve, though single readings can be large; an effect the other way counts as inactive or inconclusive. Potency means the concentration at half of the fitted maximal effect.

SMILES	TSG101-PTAP inh	HTT promoter inh	FH mod	HTT-AS promoter
CC[C@@H](C)[C@H](NC(=O)C(C)(C)NC(=O)[C@H](CCC(N)=O)NC(=O)C(C)(CC)NC(=O)[C@H](Cc1c[nH]c2ccccc12)NC(C)=O)C(=O)N[C@H](C(=O)NC(C)(C)C(=O)N[C@@H](CC(C)C)C(=O)NC(C)(C)C(=O)N1CCC[C@H]1C(=O)N[C@@H](CCC(N)=O)C(=O)NC(C)(C)C(=O)N1CC(O)C[C@H]1C(=O)NC(C)(CC)C(=O)C1CC[C@@H](C(=O)N[C@@H](Cc2ccccc2)C(=O)NCC(=O)O)N1)C(C)O (stereo partly specified)	x	x	-12%[13.5 µM]	x
CCCCCOc1ccc(-c2ccc(-c3ccc(C(=O)N[C@H]4C[C@@H](O)[C@@H](O)NC(=O)[C@@H]5[C@@H](O)[C@@H](C)CN5C(=O)[C@H]([C@@H](C)O)NC(=O)[C@H]([C@H](O)[C@@H](O)c5ccc(O)cc5)NC(=O)[C@@H]5C[C@@H](O)CN5C(=O)[C@H]([C@@H](C)O)NC4=O)cc3)cc2)cc1	x	x	-18%[53.3 µM]	x
O=C1CCC=CC1(O)C(=O)OCc1ccccc1O[C@@H]1O[C@H](CO)[C@@H](O)[C@H](O)[C@H]1O (stereo partly specified)	x	x	5%[53.3 µM]	x
O=S(=O)(/N=C/c1c(O)ccc2ccccc12)c1cccs1	x	x	16µM*	x
COc1cc(OC)cc(-c2cc3nc(C)c(CCC(=O)Nc4ccc(C(C)=O)cc4)c(C)n3n2)c1	i	3.2µM*	-6%	-78%
O=S(=O)(c1ccc(Cl)cc1)N1CCC(c2ccncc2)CC1	i	-7%	-9%	-8%
O=C(O)CSc1cc(NS(=O)(=O)c2ccc(Br)cc2)c2ccccc2c1O	x	x	16µM*	x
Cc1cccc(N2CCN(c3ncnc4onc(-c5ccc(F)cc5)c34)CC2C)c1 (stereo unspecified)	i	u	-3%	-35%
Cc1ccc(Cn2c(SCc3ccc(C(=O)N4CCCCC4)cc3)nc3ccncc32)cc1	i	13µM*	0%	-60%
Cc1cccc(-n2c(-c3ccco3)nc3c(cnn3-c3ccc(F)cc3)c2=O)c1	i	18µM*	-17%	-39%
CN(C)c1ccc(Nc2c3ccc(NC(=O)CCN4CCCC4)cc3nc3cc(NC(=O)CCN4CCCC4)ccc23)cc1	x	x	-7%	x
COc1ccc(-c2noc(-c3cccnc3NCc3ccco3)n2)cc1	i	70%	-29%	11µM*
COc1ccc(CC2=NN3C([C@@H](CCc4ccccc4)[C@@H](C)O)=NC(C)C3C(=O)N2)cc1OC (stereo partly specified)	x	45%	-12%[53.3 µM]	7.7µM*
COc1ccc(-c2noc(CSc3nc(N)cc(=O)[nH]3)n2)cc1	i	22µM*	-18%	-91%
CC(Sc1nc2c(cnn2-c2cccc(Cl)c2)c(=O)[nH]1)C(N)=O (stereo unspecified)	x	x	-9%	x
O=C(Nc1nc2cccc(-c3ccc(CN4CCS(=O)(=O)CC4)cc3)n2n1)C1CC1	x	25%	10%	24µM*
COc1ccc(CNC(=O)CCc2c(C)nc3cc(-c4ccc(OC)cc4OC)nn3c2C)cc1	i	-17%	-9%	-37%
COc1ccc(CCNC(=O)c2c[nH]n3c(=O)c(Cc4ccccc4Cl)c(C)nc23)cc1OC	i	u	18µM*	-34%
COc1cc(CN(C(=O)COc2ccc(C)cc2)c2ccccn2)cc(OC)c1OC	i	u	-2%	-30%
Cc1ccc(C2CC(=O)Nc3cc4c(cc32)OCCO4)cc1Br (stereo unspecified)	i	25µM*	u	-41%
CC(C)Cc1ccc(S(=O)(=O)N2CCC(c3ccncc3)CC2)cc1	i	16µM*	-8%	-80%
Cc1ccc(Cn2c(C)c3cnn(CC(=O)N4CCN(c5ccc(F)cc5)CC4)c(=O)c3c2C)cc1	i	14µM*	-26%	-85%
COc1cccc(C(=O)Nc2ccccc2C(=O)OCc2cc(=O)n3c(C)csc3n2)c1	i	-25%	4%	-20%
O=[N+]([O-])c1cccc2c(Br)[nH]nc12	x	x	-24%[53.3 µM]	x
CCS(=O)(=O)c1ccccc1C(=O)N1CCN(c2nc3ccccc3s2)CC1	i	14µM*	-24%	-44%
SMILES	TSG101-PTAP inh	HTT promoter inh	FH mod	HTT-AS promoter
Cc1cccc(N2CCN(c3ncnc4onc(C)c34)CC2C)c1 (stereo unspecified)	i	13µM*	-41%	-93%
NC1(c2ccc(NC(=O)c3ccnc(-c4cc(C(=O)O)ccn4)c3)cc2)CC1	x	x	5%	x
N#C/C(=C\c1ccc(OCc2ccc(Cl)cc2Cl)cc1)c1nc2ccccc2[nH]1	i	-24%	-9%	-33%
Fc1cccc(-c2nc(-c3ccncc3)no2)c1	i	40%	5%	4µM*
CNC(=O)c1ccc(-c2cnc3cnc(C(=O)N(C)c4ccc(Cl)cc4)cn23)cc1	x	x	1%	x
Cc1nc2cc(-c3ccccc3)nn2c(C)c1CCC(=O)NCc1cccc(Cl)c1	i	13µM*	-12%	-71%
CN(C)CCN(Cc1ccccc1)C(=O)c1cc(-c2ccc(F)cc2)n2nc(C(C)(C)C)cc2n1	x	x	-18%	x
COc1ccc(/C=C/C(=O)Nc2ccc3nc4c(c(Nc5ccc(OC)c(OC)c5)c3c2)CCCC4)cc1	i	u	-19%	-94%
COc1ccc(F)cc1-c1cc(NC(=O)[C@@H]2CCCNC2)ncc1Cl	x	x	-5%	x
COC(=O)CSCc1nc(-c2ccc(C(=O)OC)cc2)oc1C	i	2µM*	-22%	-90%
Cc1nc2cc(-c3ccccc3)nn2c(C)c1CCC(=O)Nc1ccc(F)cc1F	i	u	-4%	-79%
CCOc1ccc(S(=O)(=O)NCCc2csc3nc(-c4ccc(F)cc4)nn23)cc1	i	25µM*	-8%	-42%
CC(C)(C)c1ccc(-c2nc3ccccc3[nH]2)cc1	x	x	0%[53.3 µM]	x
O=C(O)c1ccc(CCCc2ccc(OCCc3ccc(F)cc3)cc2)o1	x	x	2%	x
COc1ccccc1-c1cc2nc(C)c(CCC(=O)NCCc3ccc(SC)cc3)c(C)n2n1	i	20µM*	-28%	-74%
COc1ccc(NS(=O)(=O)c2ccc(N3CCCCS3(=O)=O)cc2)cc1Cl	i	14µM*	-13%	-24%
CCN1CCN(c2ncnc3c2cnn3-c2cc(Cl)ccc2C)CC1	i	-21%	-14%	-11%
COc1cccc(Cn2cnc3c2c(=O)n(C)c(=O)n3C)c1	i	14µM*	3%	-51%
NC(=O)c1ccc(I)c([N+](=O)[O-])c1	x	26%	1%[53.3 µM]	-1%

Source: PubChem
